# Results reported in PubChem BioAssay (NCI).
# Compounds without any hit were thinned out: in the full panel of roughly 79,000, 15% have a hit. Unmarked numbers belong to inactive results. Active and inactive are the calls of the source. Rule as the data show it: active = growth inhibition above about 70%; inactive = the rest. Where a SMILES comes first, the peptide text is derived from it. The star is where a group is joined. Cbz = O=C(OCc1ccccc1)*
# What was measured:
# [1] = NCI Yeast Anticancer Drug Screen. Data for the rad50 strain (AID 155);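 also: 0% = growth of vehicle-only cultures of the same strain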; conditions: S. cerevisiae rad50 strain growth inhibition; at 50.0 µM; hits give high values
# How it was run: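 Inhibition values express reduced yeast growth in compound-treated cultures relative to vehicle-treated controls.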
# [2] = NCI Yeast Anticancer Drug Screen. Data for the mec2-1 strain (AID 157); conditions: S. cerevisiae mec2-1 strain, at 50.0 µM, hits give high values
# How it was run: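 Test agents were screened against the mec2-1 yeast strain, with defined DNA repair or cell cycle alteration. Growth was scored as inhibition against vehicle-only controls.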
# [3] = NCI Yeast Anticancer Drug Screen. Data for the sgs1 mgt1 strain (AID 161);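 also: 0% = growth of cultures given vehicle only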; conditions: S. cerevisiae sgs1 mgt1 strain, at 50.0 µM, hits give high values
# How it was run: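 Genetically altered yeast, compound exposure, growth inhibition relative to vehicle.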
# [4] = NCI Yeast Anticancer Drug Screen. Data for the cln2 rad14 strain (AID 165);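 also: 0% = growth equal to vehicle treated cultures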; conditions: S. cerevisiae cln2 rad14 strain, at 50.0 µM, hits give high values
# How it was run: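 Growth of compound-exposed yeast (cln2 rad14 genotype) measured and expressed as inhibition relative to vehicle.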
# [5] = NCI Yeast Anticancer Drug Screen. Data for the bub3 strain (AID 167); conditions: S. cerevisiae bub3 mutant strain, at 50.0 µM, hits give high values
# How it was run: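 Steps: expose the mutant yeast strain to compound; grow alongside vehicle-treated cultures; measure growth; express inhibition against the vehicle cultures.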
# [6] = NCI Yeast Anticancer Drug Screen. Data for the mlh1 rad18 strain (AID 175); conditions: S. cerevisiae mlh1 rad18 strain growth inhibition; at 50.0 µM; hits give high values
# How it was run: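 In this whole-cell yeast screen, a strain with altered DNA damage repair is challenged with compound, and its growth is measured against matched vehicle-treated controls.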
SMILES,growth inhibition [1],growth inhibition [2],growth inhibition [3],growth inhibition [4],growth inhibition [5],growth inhibition [6]
c1ccc(C2=NC(c3ccccc3)N=C(c3ccccc3)N2)cc1,-0.75%,10.3%,6.1%,-6%,9.75%,13.2%
C/C(=N\NC(=S)Nc1cccc2cccc(S(=O)(=O)O)c12)c1ccccn1,3.4%,-0.35%,-18.2%,-5.55%,-7.4%,2.85%
C/C(CC/C(C)=N/O)=N\O,6.4%,4.25%,-0.55%,-9.45%,11.6%,9.7%
CSc1nc(=O)cnn1C,-22.3%,-8.6%,-15.6%,-0.5%,-49.2%,-5.35%
CCCCC(CC)(SC(CC)C(N)=O)C(N)=O (configuration not stated),-2.2%,-0.55%,16.9%,20.1%,5.75%,-5%
COc1ccc(/C=C\c2cc(OC)c(OC)c(OC)c2)cc1OC,5.2%,9.05%,-17.7%,3.05%,-13.1%,12%
CCCC(F)C(=O)OCC (configuration not stated),11.5%,-6.35%,5.4%,-9.35%,10%,0.3%
Cc1cc(Br)ncc1[N+](=O)[O-],-12.8%,3.3%,-1.25%,-6%,-3.7%,-7.6%
Nc1ccc([N+](=O)[O-])cc1C(=O)Oc1ccccn1,9.15%,5%,8.5%,10.8%,-3.6%,19%
COc1cccc(C(=O)O)c1O,-16.9%,-11.8%,-15.3%,-8.8%,-19.9%,-7.7%
C=Cc1c(C)c(C)c(C=C)c(C)c1C,-3.85%,6.65%,-8.2%,4.75%,-10.2%,-17.3%
NC(=O)N(CCO)/N=C/c1ccc([N+](=O)[O-])o1,42.3%,15.7%,54.8%,17.9%,33.6%,59.9%
CC[N+](CC)(CC)C[Si](C)(C)C,5.05%,5.7%,12.1%,2.4%,12%,-6%
C[n+]1cccc(/C=C/C(=O)Nc2ccccc2)c1,5.8%,7%,-24.1%,5.95%,12.1%,19.4%
c1ccc(Cc2nnc3n2CCC(c2ccccc2)S3)cc1 (configuration not stated),-9.8%,1.3%,-10.9%,2.4%,5.05%,-0.25%
CC(C)CCC(C)C1CCC2C3CC/C(=N/Nc4ccc([N+](=O)[O-])cc4[N+](=O)[O-])C(C)(CCC(=O)O)C3CCC12C (configuration not stated),-45.8%,-12.2%,-24.9%,-24.2%,-0.1%,-3.4%
NCCCCCCCCCCC(=O)O,-7.25%,-7.6%,-10.7%,-11.2%,-5.9%,-2.8%
O=C(OCCCl)C1CC2C=CC1C2 (configuration not stated),-4.5%,-10.1%,3.85%,8.25%,-7.2%,-3.4%
COc1ccc(C(=O)NNC(=O)c2ccc3ccccc3c2)cc1,10.8%,1.25%,9.8%,9.95%,5.5%,-7.3%
CC(NC(=O)CNC(=O)CN)C(N)=O (configuration not stated),-23.9%,-0.65%,-17.1%,5.9%,8.25%,-17.2%
O=C(O)C1CCCCCC1,7.45%,0.65%,1.8%,-2.55%,8.65%,2%

SMILES,growth inhibition [1],growth inhibition [2],growth inhibition [3],growth inhibition [4],growth inhibition [5],growth inhibition [6]
O=C1CN(N2C(=O)CSC2C23CC4CC(CC(C4)C2)C3)C(=O)CN1c1ccccc1 (configuration not stated),7.2%,2.1%,13%,24.8%,-2.6%,12.8%
COc1ccc(OC)c(N2C(=O)C(=O)C(C(C)=O)C2=O)c1 (configuration not stated),27.7%,-1.95%,7.15%,25.1%,7.65%,16.5%
CC(NC(=O)OCc1ccccc1)C(=O)NC(CO)C(N)=O (stereo not drawn) (Cbz-Ala-Ser-NH2; configuration not given here),6.15%,-6.5%,-0.25%,19.2%,5.95%,8.1%
Nc1ncnc2c1ncn2CCCCCO,5.15%,49.7%,13.7%,7.35%,3.45%,13.3%
O=C1OC(c2ccccc2)(C2(c3ccccc3)C=C(c3ccccc3)C(=O)O2)C=C1c1ccccc1 (configuration not stated),39.2%,-3%,0.7%,-3.8%,5.3%,3.15%
O=C(O)CCc1nc2ccccc2[nH]1,-9.3%,-4.9%,-23.8%,39.1%,-43.9%,-1%
COC(=O)C1(C)C(=O)NC(=O)CC1C (configuration not stated),9.65%,0%,1%,-30.5%,-2.5%,-3.2%
CC(=O)/C=C/C=C/c1ccco1,-0.85%,1.3%,9.15%,-9.7%,10.4%,11.6%
CCC(N)CS(=O)(=O)O (configuration not stated),-33.7%,-19.6%,-9.9%,-61%,-26.8%,-45.1%
NC(=S)CNC(=O)c1ccccc1,-28.6%,-33.1%,-29.3%,-9.55%,-11.8%,9.6%
COC(=O)/C=C/c1ccc(OP(=O)(O)O)c(OC)c1,-22.1%,-8.9%,-30.6%,-20.6%,-56.7%,-15.4%
COc1c(Cl)c(Cl)c2ncc(Cl)cc2c1Cl,-3.7%,-3.3%,-3.5%,-29.1%,14.8%,-14.9%
CCOc1nc(N)nc(C)c1N=Nc1ccccc1C,18.8%,18.1%,5.7%,-12.5%,12.2%,15.7%
Cc1ccnc(=S)[nH]1,16.9%,5.45%,33.1%,13.3%,23.6%,18.3%
O=C(CCl)NC(=O)NC1=C(Cl)C(=O)c2ccccc2C1=O,98% (active),98.6% (active),98.3% (active),97.7% (active),98.3% (active),97.7% (active)
CCOC(=O)C1(C(=O)OCC)OC(=O)NC2=C1CCCC2,-13.3%,-29.1%,-8.6%,-15.7%,-1.95%,-23.9%
OCCCCCOCc1ccccc1,18.9%,3.6%,42.1%,42.8%,-8.65%,23.3%
COC(=O)c1nnn(-c2ccc(C)c(C)c2)c1C(=O)c1ccccc1,-2.7%,-2.5%,-15.2%,16.5%,-8.25%,29.1%
COC(=O)/C(=C\Nc1cccc(C)n1)S(=O)(=O)c1ccc(C)cc1,-33.9%,-1.55%,18.5%,-21.5%,7.3%,12.8%
CCN(CC)CC(=N)N(CC)c1ccccc1,26.5%,6.95%,4.7%,11.9%,23.8%,28.5%
C[C@H]1O[C@@H](C(C)(C)C)OC(=O)[C@@H]1C(OC(=O)c1ccccc1)c1cccc2ccccc12 (some centres not stated),-0.1%,3.15%,12.1%,25.3%,-3.45%,8%
